Data from PubChem BioAssay (NCATS).
Records with an inconclusive call do not appear. Where a call stands in place of a potency, no number is given. Activity calls are given as the source filed them. Calls come from the whole dose curve; as a rule, active = well fitted cell-killing curve with a large enough effect; inconclusive = small, poorly fitted or top-dose-only effect, or effect the other way; inactive = no such curve, though single readings can be large or run the other way.

assay: Quantitative High-Throughput drug screen in 47 multiple myeloma cell lines against the NCATS MIPE library collection: KMM1_JCRB cell viability assay (AID 1918960); conditions: KMM1 myeloma viability, CellTiter-Glo ATP luminescence, 48 h; series mostly up to 45.8 µM; note: nearly all actives have a fitted effect of over 30% in size
Outline: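 Each line was plated at 500 cells/well and treated 48 h with library drugs. Viability came from CellTiter-Glo luminescence relative to DMSO and cell-free medium controls.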
Potency is the fitted concentration of half-maximal effect.

SMILES | Potency
CC1CCN(c2cc(N3CCN(C)CC3)ccc2NC(=O)c2cc(C#N)c[nH]2)CC1 | inactive
COc1cc2nccc(Oc3ccc(NC(=O)Nc4ccc(F)cc4F)c(F)c3)c2cc1OC | inactive
CC[C@H](CC#N)OC(=O)N[C@@H](C)c1cccc(NC(=O)Nc2ccc(-c3cnco3)c(OC)c2)c1 | 0.418 µM (active)
COc1ccc(-c2nc3ccc(C4=NNC(=O)CC4C)cc3[nH]2)cc1 (stereo not drawn) | inactive
CC(C)CN(C[C@@H](O)[C@H](Cc1ccccc1)NC(=O)O[C@H]1CO[C@H]2OCC[C@H]21)S(=O)(=O)c1ccc(N)cc1 | inactive
COc1cc([C@H]2Oc3cc([C@H]4Oc5cc(O)cc(O)c5C(=O)[C@H]4O)ccc3O[C@H]2CO)ccc1O | inactive
CCN1C[C@H](C)n2c(c(O)c3c(=O)n(Cc4ccc(F)c(Cl)c4)nc(C(=O)NC)c32)C1=O | inactive
CCCCCOC(=O)Nc1nc(=O)n([C@@H]2O[C@H](C)[C@@H](O)C2O)cc1F (stereo partly drawn) | inactive
NC[C@H]1O[C@H](O[C@@H]2[C@@H](O)[C@@H](O[C@H]3O[C@H](CO)[C@@H](O)[C@H](N)[C@@H]3O)[C@H](N)C[C@@H]2N)[C@H](O)[C@@H](O)[C@H]1O | inactive
Clc1ccc(COC(Cn2ccnc2)c2ccc(Cl)cc2Cl)c(Cl)c1 (stereo not drawn) | 18.7 µM (active)
CN(C)c1ccc(-c2nc3ncc(Cl)c(N4CCN(CC(=O)Nc5nccs5)CC4)c3[nH]2)cc1 | inactive
CN1[C@H]2CC[C@H]1CC(OC(=O)c1c[nH]c3ccccc13)C2 (stereo partly drawn) | inactive
COc1cc(F)c(C(C)C)cc1-c1ccc(C(F)(F)F)cc1CN1C(=O)O[C@H](c2cc(C(F)(F)F)cc(C(F)(F)F)c2)[C@@H]1C | inactive
CC[C@H](C)C(=O)O[C@H]1C[C@H](O)C=C2C=C[C@H](C)[C@H](CC[C@@H](O)C[C@@H](O)CC(=O)O)[C@H]21 | inactive
O=C(CO)N1CCC(c2[nH]nc(-c3ccc(Cl)cc3)c2-c2ccncn2)CC1 | inactive
C#CCN(C)CC1=Cc2ccccc2Oc2ccccc21 | inactive
CC(C)(C)c1[nH]cnc1C=c1[nH]c(=O)c(=Cc2ccccc2)[nH]c1=O | inactive

SMILES | Potency
CN1CCN(c2cccc(Nc3nc4c(-c5ccc(S(C)(=O)=O)cc5)cccn4n3)c2)CC1 | 1.66 µM (active)
COc1ccc(-c2oc3c(CC=C(C)C)c(O)cc(O)c3c(=O)c2O)cc1 | inactive
CCCCCCCCCCCCCC(=O)N[C@H](CO)[C@H](O)c1ccc([N+](=O)[O-])cc1 | 20.9 µM (active)
CC(C)=CCCC(C)=CCCC(C)=CCCC(C)=CCCC(C)=CCCC(C)=CCCC(C)=CCCC(C)=CCCC(C)=CCO | inactive
C=CCc1cccc(C=NNC(=O)CN2CCN(Cc3ccccc3)CC2)c1O | 5.26 µM (active)
O=C(NC[C@H](O)CO)c1ccncc1Nc1ccc(I)cc1F | 6.62 µM (active)
C[C@@H]1[C@H](C)CC[C@]2(C(=O)O)CC[C@]3(C)C(=CC[C@@H]4[C@@]5(C)CC[C@H](O)C(C)(C)[C@H]5CC[C@]43C)[C@@H]12 | inactive
COc1ccnc(CS(=O)c2nc3ccc(OC(F)F)cc3[nH]2)c1OC (stereo not drawn) | inactive
CNC(=O)c1cc(COc2nnc(Nc3ccc(Cl)cc3)c3ccoc23)ccn1 | 9.35 µM (active)
CC[C@H]1OC(=O)[C@H](C)[C@@H](O[C@H]2C[C@@](C)(OC)[C@@H](O)[C@H](C)O2)[C@H](C)[C@@H](O[C@@H]2O[C@H](C)C[C@H](N(C)C)[C@H]2O)[C@](C)(O)C[C@H](C)C(=NOCOCCOC)[C@H](C)[C@@H](O)[C@]1(C)O | inactive
COc1ccc(-c2cc(=O)c3c(O)cc(O[C@@H]4O[C@H](CO[C@@H]5O[C@@H](C)[C@H](O)[C@@H](O)[C@@H]5O)[C@@H](O)[C@H](O)[C@@H]4O)cc3o2)cc1O | inactive
CN[C@@H](C)[C@H]1[C@H](O)C[C@@]2(C)[C@@H]3CC[C@H]4C(C)(C)[C@@H](NC)CC[C@@]45C[C@@]35CC[C@]12C | inactive
CC1C(=O)OC2C(O)C34C5CC(C(C)(C)C)C36C(OC(=O)C6O)OC4(C(=O)O5)C12O (stereo not drawn) | inactive
Oc1cc(O)cc(C=Cc2ccc(O)c(O)c2)c1 | 13.2 µM (active)
Nc1ncnc2c1c(-c1cccc(OCc3ccccc3)c1)cn2C1CC(CN2CCC2)C1 (stereo not drawn) | 0.372 µM (active)
C=C[C@@H]1CN2CCC1C[C@@H]2C(O)c1ccnc2ccc(OC)cc12 (stereo partly drawn) | inactive
